Test results reported in PubChem BioAssay AID588397 (National Center for Advancing Translational Sciences (NCATS), 2011).
Values joined by “and” are separate entries in the source; they are usually repeats but may differ in a detail not shown here. Identical values can stand only once. The campaign covered roughly 1,300 compounds. About 1,000 (77%) were called active. Another 7% or so got no clear call; they are omitted. The call rests on the fitted dose curve; in most records, active means well fitted inhibition curve with a large enough effect; inconclusive means small, poorly fitted or top-dose-only effect; inactive means no such curve, though single readings can be large or run the other way. The set was probably picked from earlier hits. The list shows a part of the results.
Potency means the concentration at half of the fitted maximal effect.

Experiment: qHTS of small molecules that selectively kill Giardia lamblia: Hit Validation.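 Further: viability measured as ATP content by luminescence so killing lowers signal; trophozoites exposed to compounds for 48 h anaerobically at 37 °C; nearly all actives have a fitted effect of over 65% in size.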
Details: Giardia lamblia trophozoite viability, dose-response; series mostly up to 38.3 µM
Outline: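 ATP-content bioluminescence gauges trophozoite survival. Cells (100/well) receive compound and incubate anaerobically for 48 hrs at 37 deg C; detection reagent follows for 15-30 min at room temperature.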
With Cc1ccc(S(=O)(=O)N2[C@@H](c3ccc(F)cc3)C(C(=O)O)=CC[C@H]2c2ccc(Cl)cc2)cc1 the Potency was “inactive”. In the case of COc1ccc2oc(C(=O)OC(C)C(=O)NCc3ccccc3)c(C)c2c1 (stereo not drawn), the Potency is reported as “inactive”. With CCOP(=O)(OCC)c1cccc(P(=O)(c2ccccc2)c2ccccc2)c1O the Potency was “inactive”. For Cc1c(N=Nc2ccc(N(C)C)cc2)c(=O)n(-c2ccccc2)n1C, the Potency was 0.65 µM (active). For COc1cc2nc(N3CCN(C)CC3)nc(NC3CC3)c2cc1OC, the Potency was 0.365 µM (active). With O=C(Nc1ncc([N+](=O)[O-])s1)c1ccc2c(c1)OCO2 the Potency was 0.259 µM (active). With Cc1ccc(OCC(=O)Nc2ccc(C)c(F)c2)c([N+](=O)[O-])n1 the Potency was 5.79 µM (active). With COc1cc(C(=S)N2CCOCC2)ccc1OC(=O)/C=C/c1ccco1 the Potency was “inactive”. For Cn1cccc1C1CCCN1CC(=O)Nc1ccc(F)c(F)c1F (stereo not drawn), the Potency was “inactive”. For Cc1cccc(-c2nnc(SCc3cc(=O)[nH]c4ccccc34)n2C)c1, the Potency was “inactive”. In the case of O=C(COC(=O)c1cc(Cl)ccc1O)NC(=O)NCc1ccccc1, the Potency is reported as “inactive”. With C[C@]12c3[nH]c4ccc(Cl)cc4c3CCN1C(=O)[C@@H](CC(=O)NCCN1CCOCC1)C[C@@H]2C(=O)N1CCOCC1 the Potency was “inactive”. With O=C1c2ccccc2C(=O)C1c1ccc2ccccc2n1 the Potency was 1.16 µM (active) and 1.63 µM (active). In the case of COc1ccc(-n2nc([N+](=O)[O-])c(=NCCc3cccc(C)c3)n2O)cc1, the Potency is reported as 1.3 µM (active). In the case of Cc1ccc(S(=O)(=O)N2[C@@H](c3ccccc3)C(C(=O)O)=CC[C@H]2c2cccc(Cl)c2)cc1, the Potency is reported as 0.103 µM (active). For COc1ccc(OC)c2sc(N3CCN(C(=O)c4ccc([N+](=O)[O-])s4)CC3)nc12, the Potency was 2.59 µM (active). In the case of COc1ccccc1-n1cc2c([N+](=O)[O-])cc([N+](=O)[O-])cc2n1, the Potency is reported as 1.63 µM (active). In the case of NC(=O)c1ccsc1NC(=O)c1ccc(N2CCCC2=O)cc1, the Potency is reported as 2.59 µM (active). With Cc1ccnn1CC(=O)N/N=C/c1ccc([N+](=O)[O-])s1 the Potency was 3.65 µM (active). With O=C(Nc1ncc([N+](=O)[O-])s1)c1ccco1 the Potency was 0.818 µM (active). With NC(=O)CCCn1c(C(=O)c2ccc(Cl)cc2)c2ccc([N+](=O)[O-])cc2[n+]1[O-] the Potency was 1.16 µM (active). For Cc1ccc(NC(=O)c2ccc([N+](=O)[O-])o2)cc1C, the Potency was 0.46 µM (active). In the case of CN(C(=O)CSc1nc2ccc([N+](=O)[O-])cc2s1)C1CCS(=O)(=O)C1 (stereo not drawn), the Potency is reported as 1.45 µM (active). With Cc1ccc(CCN=c2c([N+](=O)[O-])nn(-c3ccccc3)n2O)cc1 the Potency was 7.29 µM (active). With O=[N+]([O-])c1nn(-c2ccc3c(c2)OCCO3)n(O)c1=NCc1ccccc1Cl the Potency was 4.6 µM (active). With Cc1ncc([N+](=O)[O-])n1CCN1C(=O)c2ccccc2C1=O the Potency was 0.65 µM (active). For COc1ccc2c(c1)C1OCCC1C(c1ccco1)N2 (stereo not drawn), the Potency was 2.31 µM (active). For CC(Oc1ccccc1)C(=O)Nc1nnc(S(=O)(=O)N2CCCCCC2)s1 (stereo not drawn), the Potency was 5.16 µM (active). With Clc1ccc2c(N/N=C/c3cccc(Br)c3)ccnc2c1 the Potency was 1.45 µM (active). For COc1ccc(OC)c2c(C)c(C)[nH]c12, the Potency was “inactive”. In the case of Cc1ccc(-n2nnnc2CNC(=O)c2ccc([N+](=O)[O-])o2)cc1C, the Potency is reported as 0.918 µM (active). In the case of NNC(=O)c1cccc(Cn2cc(Br)c([N+](=O)[O-])n2)c1, the Potency is reported as 1.16 µM (active). In the case of O=c1c(-c2ccc(F)cc2)coc2cc(O)ccc12, the Potency is reported as 0.918 µM (active). For O=C(Nc1nccs1)c1cc([N+](=O)[O-])ccc1Cl, the Potency was 2.59 µM (active). For Cn1c(CNC(=O)c2ccccc2F)cc2ccccc21, the Potency was “inactive”. For Cc1cc2nc(-c3ccc[nH]c3=O)[nH]c2cc1C, the Potency was 0.729 µM (active). With O=C(Nc1ccc(NC(=O)c2ccc([N+](=O)[O-])o2)cc1Cl)c1ccco1 the Potency was 1.03 µM (active). With COc1ccc(C(=O)c2c3ccc([N+](=O)[O-])cc3[n+]([O-])n2CCCC(N)=O)cc1 the Potency was 4.1 µM (active). With COC(=O)[C@]1(C)N[C@H](CN(C)S(=O)(=O)c2ccc(-c3ccccc3)cc2)[C@@H]2C(=O)N(C)C(=O)[C@@H]21 the Potency was “inactive”. For O=C(c1ccc([N+](=O)[O-])o1)N1CCc2ccccc2C1, the Potency was 2.9 µM (active). In the case of O=C(COc1ccccc1)N=C1SC2CS(=O)(=O)CC2N1c1ccccc1F (stereo not drawn), the Potency is reported as “inactive”. For Cc1ccc(C)c(Sc2ccc(NC(=O)CCl)cc2)c1, the Potency was 0.918 µM (active). For Cc1ccc(NC(=O)Cn2cnc([N+](=O)[O-])c2)cc1C, the Potency was 8.18 µM (active). For CSCCC(NS(=O)(=O)c1ccc2c(c1)OCCO2)C(=O)N(C)Cc1ccccc1F (stereo not drawn), the Potency was “inactive”. With CC(=O)c1c(C)n([O-])c2ccccc2[n+]1=O the Potency was 0.65 µM (active). With Cc1[nH]c2ccccc2c1C(=O)C(C)OC(=O)c1ccc([N+](=O)[O-])o1 (stereo not drawn) the Potency was 1.83 µM (active). For COc1ccccc1C(=O)NC(=O)OCCn1c(C)cnc1[N+](=O)[O-], the Potency was 0.579 µM (active). For CC(NC(=O)c1ccc(N(C)C)c([N+](=O)[O-])c1)c1ccc(-n2ccnc2)cc1 (stereo not drawn), the Potency was 4.6 µM (active). In the case of CCOC(=O)N=Nc1c2ccccc2c2nc3no[nH]c3nc12, the Potency is reported as 0.365 µM (active). With C[C@@H]1CN([C@H](C)CO)C(=O)c2cc(NC(=O)Nc3ccc4c(c3)OCO4)ccc2O[C@H]1CN(C)Cc1ccncc1 the Potency was “inactive”. With O=[N+]([O-])c1ccc(/C=N/Nc2nc(-c3ccccc3)c3cc(Br)ccc3n2)o1 the Potency was 0.918 µM (active). In the case of CCN1C(=O)[C@H]2[C@H]3CN=C(SCc4ccccc4)N3[C@@](Cc3ccccc3)(C(=O)OC)[C@H]2C1=O, the Potency is reported as “inactive”. In the case of O=C(NCc1ccco1)c1ccc([N+](=O)[O-])o1, the Potency is reported as 1.83 µM (active). With O=C(NCc1ccccn1)C1CCCN(S(=O)(=O)c2cc(Cl)ccc2Cl)C1 (stereo not drawn) the Potency was 1.03 µM (active). For O=C(COC(=O)c1ccc(Br)o1)Nc1ncc([N+](=O)[O-])s1, the Potency was 2.31 µM (active). For COc1cc(/C=C/C(=O)c2ccc3c(c2)OCCO3)cc(OC)c1OC, the Potency was 7.29 µM (active). In the case of O=C1NC(=O)/C(=C\c2ccc(Oc3ccc([N+](=O)[O-])cn3)cc2)S1, the Potency is reported as 9.18 µM (active). In the case of O=C(COc1cccnc1[N+](=O)[O-])N1CCc2ccccc21, the Potency is reported as 4.1 µM (active). For Cc1cccc(N2CCN(C(=S)Nc3ccc4nc(N5CCN(C)CC5)cc(C)c4c3)CC2C)c1 (stereo not drawn), the Potency was 4.1 µM (active). With COc1ccc(/C=N/Nc2cc(C)nc3c(C)cccc23)cc1 the Potency was 0.818 µM (active). In the case of Cn1nc(-c2cccnc2)nc2c(=O)n(C)c(=O)nc1-2, the Potency is reported as 4.1 µM (active). In the case of O=C(C1=C(c2ccccc2)C(=O)c2ccccc2C1=O)c1ccccc1, the Potency is reported as 11.6 µM (active). For CCCCc1cc(=O)oc2c(C)c(OCC(=O)NCc3ccccn3)ccc12, the Potency was “inactive”. For CC(=O)CSc1ccc(-c2nc3ccccc3[nH]2)cn1, the Potency was 1.45 µM (active). In the case of Cc1nc2c(ccc3nc(NC(=O)c4ccc5c(c4)OCCO5)sc32)s1, the Potency is reported as 3.26 µM (active) and 3.65 µM (active). In the case of O=[N+]([O-])/C(Cl)=C(/NCCO)C(Cl)=C(Cl)Cl, the Potency is reported as 0.259 µM (active). In the case of Nc1c(Cl)cc(C2=NCCn3c2c2ccccc2[n+]3[O-])cc1Cl, the Potency is reported as 0.326 µM (active). With O=C(NCCCO)c1cc([N+](=O)[O-])cc2c1C=Cc1ccccc1O2 the Potency was 11.6 µM (active). In the case of COc1cc2nc(N3CCCN(C)CC3)nc(NC3CCCCC3)c2cc1OC, the Potency is reported as 0.65 µM (active). In the case of CC(NC(=O)COc1cccnc1[N+](=O)[O-])c1ccc(Cl)cc1Cl (stereo not drawn), the Potency is reported as 3.26 µM (active). In the case of NC(=O)c1ccc(Nc2ccc([N+](=O)[O-])cc2[N+](=O)[O-])cc1, the Potency is reported as 2.9 µM (active). With Cc1nc2c(N=Nc3ccccc3F)c(N)nn2c(N)c1C#N the Potency was 4.6 µM (active). With O=C(c1cccc(F)c1)N1CCN(c2ccc([N+](=O)[O-])c3cccnc23)CC1 the Potency was 3.26 µM (active). For CN=c1c([N+](=O)[O-])nn(-c2ccc3c(c2)OCCO3)n1O, the Potency was 4.1 µM (active). For O=C(CNC(=O)Cc1ccccc1)N=Nc1c(O)[nH]c2ccc(Br)cc12, the Potency was “inactive”. In the case of Cc1cccc(-n2nc([N+](=O)[O-])c(=NCc3cccnc3)n2O)c1, the Potency is reported as 4.1 µM (active). For Cc1ccccc1C(=O)Nc1ccc2c(c1)OCCO2, the Potency was 3.65 µM (active). For CCCC(=O)N1CCN(c2ccc(NC(=O)c3ccc([N+](=O)[O-])o3)cc2)CC1, the Potency was 0.729 µM (active). For O=C(N/N=C/c1ccc([N+](=O)[O-])o1)c1cn2ccc3ccccc3c2n1, the Potency was 0.918 µM (active). With CC(=O)N1CCN(c2ccc(NC(=O)c3ccc([N+](=O)[O-])o3)cc2Cl)CC1 the Potency was 1.45 µM (active). For O=C(COc1cccnc1[N+](=O)[O-])Nc1cccc2ccccc12, the Potency was 4.6 µM (active). For N#Cc1c(N2CCN(c3ccc([N+](=O)[O-])cc3)CC2)[n+](=O)c2ccc(Cl)cc2n1[O-], the Potency was 1.3 µM (active). In the case of CCc1ccccc1NC(=O)CC(NCc1ccccc1)C(=O)O (stereo not drawn), the Potency is reported as “inactive”. In the case of Cc1ccc(C)c(N2CCN(C(=S)Nc3ccc4nc(N5CCN(C)CC5)cc(C)c4c3)CC2)c1, the Potency is reported as 1.3 µM (active). In the case of Cc1ccc(OCC(=O)N/N=C/c2ccc([N+](=O)[O-])o2)cc1, the Potency is reported as 0.729 µM (active). In the case of O=C(Nc1nc2ccccc2s1)c1ccc([N+](=O)[O-])o1, the Potency is reported as 1.03 µM (active). In the case of O=C(NCC(c1ccc(F)cc1)N1CCOCC1)c1ccc([N+](=O)[O-])o1 (stereo not drawn), the Potency is reported as 1.3 µM (active). With COc1ccc(S(=O)(=O)N2CCOCC2)cc1NC(=O)COc1cccnc1[N+](=O)[O-] the Potency was 5.79 µM (active). With COc1ccc(-c2nnc(NC(=O)c3ccc([N+](=O)[O-])o3)o2)c(OC)c1 the Potency was 2.05 µM (active). With O=C(CSc1ccsc1[N+](=O)[O-])N1CCN(c2ccccn2)CC1 the Potency was 0.579 µM (active). With O=C(Cc1ccccc1)Nc1nnc(-c2cccs2)s1 the Potency was 1.45 µM (active). With O=C(Cc1ccc(Br)cc1)Nc1ncc([N+](=O)[O-])s1 the Potency was 0.23 µM (active). In the case of Cc1cc(C)cc(NC(=O)c2ccc([N+](=O)[O-])o2)c1, the Potency is reported as 1.03 µM (active).
